Assay results as given in PubChem BioAssay AID1259325 (C. David Weaver Laboratory, Vanderbilt University, 2017).
Hit rate of the full screen: of about 63,000 compounds, about 30 (0.05%) were called active. No rule for the calls is given here. These entries were drawn from the full list.

Biological target: G protein-activated inward rectifier potassium channel 2 (Homo sapiens) (UniProt P48051)
Test: activators of human GIRK2 potassium channels (AID 1259325)
Settings: HEK293-GIRK2 thallium flux, Thallos fluorescence, MPD

G protein-activated inward rectifier potassium channel 2 (Homo sapiens), sequence (P48051 whole entry, looked up): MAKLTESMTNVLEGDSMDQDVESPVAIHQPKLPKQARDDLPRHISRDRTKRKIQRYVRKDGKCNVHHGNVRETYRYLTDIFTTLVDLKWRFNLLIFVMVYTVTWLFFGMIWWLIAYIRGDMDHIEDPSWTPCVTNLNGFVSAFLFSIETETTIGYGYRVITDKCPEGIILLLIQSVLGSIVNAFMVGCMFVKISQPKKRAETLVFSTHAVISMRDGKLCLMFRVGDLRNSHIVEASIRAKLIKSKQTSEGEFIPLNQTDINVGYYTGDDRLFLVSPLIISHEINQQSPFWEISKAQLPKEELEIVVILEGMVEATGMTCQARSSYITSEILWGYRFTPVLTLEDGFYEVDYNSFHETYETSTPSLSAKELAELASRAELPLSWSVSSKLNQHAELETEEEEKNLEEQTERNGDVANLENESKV

outcome, inactive:
COc1ccccc1N1CCN(CC(=O)N2CCN(S(C)(=O)=O)CC2)C1=O, COc1ccccc1NC(=O)CN1N=NC2C(=O)N(c3ccc(F)c(F)c3)C(=O)C21 (centres undefined), CCOc1ccc(C2C(C(=O)c3sc(C)nc3C)=C(O)C(=O)N2CCCN(C)C)cc1 (centres undefined), CN(C)C(CNC(=O)C1c2ccccc2Oc2ccccc21)c1cccn1C (centres undefined), CCCN(C)c1nccn2c(=O)n(CC(=O)Nc3cccc(CC)c3)nc12, CCOC(=O)c1ccc(NC(=O)Cn2ccn(Cc3ccc(Cl)cc3)c(=O)c2=O)cc1, Cc1nc(C)c(-c2ccc(=O)n(CCNC(=O)C3CCN(S(C)(=O)=O)CC3)n2)s1, O=C(c1ccc2c(c1)OCO2)N1CCC(CSc2ccccn2)CC1, COc1ccc(S(=O)(=O)N2CCCOC2CNC(=O)C(=O)NCc2ccc(C)cc2)cc1OC (centres undefined), Cn1c(=O)n(CCc2ccccc2)c(=O)c2c(N3CCN(C(=O)c4ccco4)CC3)ccnc21, COc1cccc(CSc2nc(C)c(CC(=O)NCc3cccs3)c(=O)[nH]2)c1, COc1ccc(NC(=O)CSc2nnc(C3CC(=O)N(c4ccc(C)cc4)C3)o2)cc1 (centres undefined), O=C(O)CCC/C=C\C[C@@H]1C(/C=C/[C@@H](O)COc2cccc(C(F)(F)F)c2)[C@H](O)C[C@@H]1O (some centres undefined), O=C(CSc1ccc(-c2nc(-c3ccccc3)no2)cn1)NCc1ccc2c(c1)OCO2, CCCNC(=O)Cn1nc2c(c1NC(=O)COc1ccccc1F)CSC2, O=C(COc1ccc(Cl)cc1)Nc1ccc(N2CCCCS2(=O)=O)cc1, O=C1CC(C(=O)Nc2ccccc2Cl)n2c(nc3ccccc32)N1 (centres undefined), COCCNC(=O)c1[nH]c2ccccc2c1NC(=O)c1cccc(C)c1, COc1cc(/C=C2\Oc3c4c(cc(C)c3C2=O)OCN(C2CC2)C4)cc(OC)c1OC, CCc1ccc(NC(=O)NCCNc2cc(Nc3ccccn3)ncn2)cc1, Cc1cc(C)n(-c2cc(SCC(=O)N3CCCC3)ncn2)n1, COc1ccc(-c2ccc(C)c(NC(=O)c3cc4ccccc4oc3=O)c2)nn1, Cn1cccc(C(=O)Nc2ccc3c(c2)CCC(=O)N3)c1=O, O=C(CCn1c(=O)oc2ccc(Cl)cc21)N1CCN(c2ccccc2Cl)CC1, COc1cccc(OCc2nc3c(C)cccc3[nH]2)c1, CCC(C)c1ccc(Cn2c(CO)nc3ccccc32)cc1 (centres undefined), CC(=O)c1cccc(NC(=O)CCCn2cnc(-c3ccc(F)cc3)cc2=O)c1, COCCn1c(SCc2nc(-c3ccc(Cl)cc3)no2)nc2cc3c(cc2c1=O)OCO3, CCOc1cc(C(=O)Nc2ccc3c(c2)N(C(C)=O)CCC3)cc(OCC)c1OCC, Cn1cnnc1SCc1cc(=O)c(OCC(=O)NCc2ccco2)co1, COC(=O)c1[nH]c(C)c(C(O)=C2C(=O)C(=O)N(CCCN(C)C)C2c2cccs2)c1C (centres undefined), O=C(Nc1nc(-c2cc3ccccc3o2)cs1)c1ccc(S(=O)(=O)N2CCOCC2)cc1, Cc1ccnc(Nc2cc(NCCNC(=O)Nc3cccc(Cl)c3)ncn2)c1, COc1cccc(NC(=O)CSc2ncc(S(=O)(=O)c3ccc(Cl)cc3)c(=O)[nH]2)c1, O=S(=O)(Cc1nc(-c2cccc(Cl)c2)no1)c1ccccc1, O=S(=O)(c1ccccc1F)N(CCc1cccs1)Cc1ccoc1, COc1ccc(Nc2c(C(=O)N3CCCCC3)cnc3nc(C)ccc23)cc1OC, O=S(=O)(NCCC(O)c1ccoc1)c1ccc(F)c(Cl)c1 (centres undefined), COC(=O)c1ccc2c(=O)n(CCC(=O)NCCN3CCCc4ccccc43)c(=S)[nH]c2c1, Cc1nc2sc(C)c(C)n2c(=O)c1NC(=O)c1ccccc1C(F)(F)F, COC(=O)Nc1nc2c(s1)CN(C(=O)c1cccc(C#N)c1)CC2, COc1cc(NC(=O)c2cnccn2)ccc1N1CCCC1=O, Cc1nn(-c2ccccc2)c(C)c1N1CCN(S(=O)(=O)c2cccs2)CC1, Cn1cccc1C(=O)N1CCN(Cc2nncn2-c2ccccc2F)CC1, Cc1cn2c3c(=O)n(C/C=C/c4ccccc4)c(=O)n(C)c3nc2n1-c1ccccc1O, CCCCN(C)C(=O)c1cc2c(=O)n3ccccc3nc2n1CCCOC, COc1ccc(OC)c(S(=O)(=O)NCC(c2ccc(F)cc2)N2CCOCC2)c1 (centres undefined), CCOC(=O)c1cnn2ccc(NC(=O)c3cnn(-c4ccccc4)c3C)cc12, COc1ccc(C(O)CN2CCN(c3cccc(C)c3C)CC2)cc1 (centres undefined), Cc1cc(NC(=O)C2CCN(C(=O)C3(c4ccccc4)CCOCC3)CC2)no1, COc1cccc(C(=O)Oc2ccc(/C=C/c3ccccn3)cc2)c1, Nc1cc2cc(Br)ccc2cn1, COc1ncccc1C(=O)NCCn1nc(C2CC2)n(-c2ccccc2)c1=O, CCc1cc2c(=O)n(Cc3ccco3)c(SCc3cc(=O)[nH][nH]3)nc2s1, Cc1cc(N2CCN(CCO)CC2)n2nc(C(F)(F)F)c(-c3ccc(Cl)cc3)c2n1, CCOc1ccc(N(C)S(=O)(=O)c2ccsc2C(=O)NCCC2=CCCCC2)cc1, CCC(=O)Nc1cc(-c2ccco2)nn1-c1nc2c(c(=O)[nH]1)CCC2, O=C(CCC(=O)N1CC(c2nc(-c3cccs3)no2)C1)c1ccccc1, Cc1ccc(Cl)c(-n2nnc(C(=O)Nc3ccccc3Cl)c2C)c1, O=C(NCC(=O)N1CCN(c2cc(-n3cccc3)ncn2)CC1)c1ccccc1, O=C(Nc1ccc2c(c1)OCO2)Nc1ccccc1NC(=O)c1ccccc1F, O=S(=O)(NC1CCN(c2ccc(-c3ccccc3Cl)nn2)CC1)c1cccs1, O=C(CN1CCN(c2ccccc2F)C1=O)Nc1ccc(OC(F)(F)F)cc1, CCOC(=O)N1CCc2c(sc(NC(=O)c3ccc(C)c(C)c3)c2-c2nc3ccccc3s2)C1, Cc1nnc(NC(=O)C2CCN(c3ccc(-c4ccco4)nn3)CC2)s1, Cc1cc(-c2ccccc2)nc2cc(-c3nc(-c4cccs4)no3)nn12, CCCCCNC(=O)c1sc(-c2nnn(-c3ccc(F)cc3)c2C)nc1C, Cc1ccc2[nH]c3c(=O)n(CC(=O)N4CCN(c5cccc(C(F)(F)F)c5)CC4)cnc3c2c1, COc1ccc(NCCN2N=C(C)C(C)n3c2nc2c3c(=O)n(C)c(=O)n2C)cc1 (centres undefined)
